Compounds without any hit were thinned out: in the full panel of roughly 83,000, 20% have a hit.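 Results are percent growth after 48 hours of single-concentration exposure. 100 means growth as in untreated cells, lower positive values show inhibition; negative values down to -100 show cell death.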 Unmarked numbers belong to inactive results. Activity calls are given as the source filed them. The calls were made as follows: active = growth percent below 10; inactive = the rest.

We go through 18 compounds from PubChem BioAssay (NCI).

Common to all, as to assay: NCI-60 one-dose screen, 48 h (100 = growth as untreated, 0 = no growth, -100 = all killed)
The test system of one test is BT-549 breast. As to conditions: 10 µM unless noted.
A further test concerns MDA-MB-435 melanoma. As to conditions: 10 µM unless noted.
The test system of the next test is SW-620 colon. As to conditions: 10 µM unless noted.
In a further test the test system is MCF7 breast. The note with it: 10 µM.
For a further test, the system named is HCT-116 colon. As to conditions: 10 µM unless noted.
A further test relates to HCC-2998 colon. As to conditions: 10 µM unless noted.
The subject of a further test is KM12 colon. The note with it: 10 µM unless noted.

`FC(F)(F)c1cccc(Nc2nc3ccccc3nc2Nc2cccc(C(F)(F)F)c2)c1`: the growth in the test on BT-549 breast was 7.74% (active); with MDA-MB-435 melanoma, -71.8% (active); with SW-620 colon it was -26.9% (active); in the test on MCF7 breast it was -57% (active); with HCT-116 colon, -41.7% (active); with HCC-2998 colon, -55.1% (active). Further, in the test with KM12 colon, the growth is -37.2% (active).

Consider `NS(=O)(=O)c1ccc(CCN=C=S)cc1`, for which the growth with BT-549 breast was 63.8%; with MDA-MB-435 melanoma, 27.9%; with SW-620 colon, -22.9% (active); in the test with MCF7 breast, 2.99% (active); with HCT-116 colon it was 0.727% (active); in the test with KM12 colon it was 8.37% (active).

`COc1cccc2c1C=C1CCCCC3=Cc4c(OC)cccc4OC13O2`: the growth is 64% in the test on BT-549 breast; -15.8% (active) in the test with MDA-MB-435 melanoma; 27.2% in the test with SW-620 colon; 26.5% in the test with MCF7 breast; 22.1% in the test on HCT-116 colon; 32.3% with KM12 colon.

For `CN1C(=O)N(C)C2C1NN=c1s/c(=C\c3ccc([N+](=O)[O-])cc3)c(=O)n12` (configuration not stated), the growth in the test with BT-549 breast is 60.5%; in the test on MDA-MB-435 melanoma it was 6.25% (active); in the test on SW-620 colon it was 37.8%; in the test with MCF7 breast it was 26%; in the test with HCT-116 colon, 37.6%; with HCC-2998 colon, 84.9%. For the same compound, in the test with KM12 colon, the growth was 35.5%.

For `Cn1nc(C(C)(C)C)cc1NC(=O)Cc1ccc(/C=C2\C(=O)Nc3ccccc32)cc1`, the growth in the test on BT-549 breast was 35.4%; in the test on MDA-MB-435 melanoma it was 56%; in the test on SW-620 colon, 76.8%; in the test with MCF7 breast, 19.2%; with HCT-116 colon, 33.6%; in the test on KM12 colon, 21.7%.

For `COc1ccc(OC)c(N(CCN2C(=O)c3ccccc3C2=O)C(=O)CCl)c1`, the growth in the test on BT-549 breast was 92.4%; in the test on MDA-MB-435 melanoma, 81.5%; in the test with SW-620 colon, 96.4%; with MCF7 breast, 78.8%; in the test with HCT-116 colon, 89%; in the test on HCC-2998 colon, 111%. Moreover, the growth with KM12 colon was -11.3% (active).

For the compound `O=c1c(-c2nc3ccccc3[nH]2)cc2ccccc2n1Cc1cn(Cc2ccccc2Cl)nn1`, the growth is 13.3% in the test with BT-549 breast; 15.1% in the test on MDA-MB-435 melanoma; 37.5% with SW-620 colon; 26.2% in the test on MCF7 breast; 18.2% in the test on HCT-116 colon; 45.5% in the test with KM12 colon.

Regarding `OC(c1ccccc1)c1nnc(SCc2ccccc2)n1Cc1ccccc1` (configuration not stated), the growth in the test with BT-549 breast is 88.4%; in the test on MDA-MB-435 melanoma it was 97.8%; in the test on SW-620 colon, 105%; in the test with MCF7 breast it was 92.9%; with HCT-116 colon, 92.2%; with HCC-2998 colon, 111%. Further, the growth with KM12 colon was 108%.

Consider `CCn1c(SCC(=O)Nc2cc(C(F)(F)F)ccc2Cl)nc2ccccc2c1=O`, for which the growth in the test on BT-549 breast is 64.3%; in the test on MDA-MB-435 melanoma, 18.1%; in the test on SW-620 colon it was 49.1%; with MCF7 breast, 28.9%; in the test with HCT-116 colon it was 32.2%; in the test on HCC-2998 colon, 11.7%. The growth in the test on KM12 colon is 10.3%.

As to `CN1CCN(Cc2ccc(C(=O)Nc3cncc(C#Cc4cnc5cccnn45)c3)cc2C(F)(F)F)CC1`, the growth in the test on BT-549 breast is 78.3%; with MDA-MB-435 melanoma, 57.7%; in the test on SW-620 colon, 21.8%; in the test with MCF7 breast, 20.4%; in the test on HCT-116 colon, 13%; in the test with KM12 colon, 12.7%.

For `CCOC(=O)C1=C(C)N=c2s/c(=C\c3ccccc3O)c(=O)n2C1c1ccc(OC)c2ccccc12` (configuration not stated), the growth in the test with BT-549 breast is 60.3%; with MDA-MB-435 melanoma, -76.6% (active); in the test on SW-620 colon, -78.2% (active); in the test with MCF7 breast, -75.4% (active); in the test with HCT-116 colon, 11.6%; with KM12 colon, 8.88% (active).

With `COC(=O)C1=C(C)NC(C)=C(C(=O)OC)C(N2C(=O)CCC2=O)C1` (configuration not stated), the growth with BT-549 breast is 79.4%; in the test on MDA-MB-435 melanoma it was 81.7%; in the test with SW-620 colon, 44.7%; in the test with MCF7 breast, 69.6%; in the test on HCT-116 colon it was 57.5%; in the test with HCC-2998 colon it was 105%. In the test with KM12 colon, the growth is 94.7%.

As for `COc1ccc(OC)c(/C=C/C(=O)c2c(C)nc3ccccc3c2/C=C/c2ccccc2)c1`, the growth was 59% in the test on BT-549 breast; 46.4% with MDA-MB-435 melanoma; 36.5% with SW-620 colon; 19.8% in the test on MCF7 breast; 34.1% with HCT-116 colon; 93.6% in the test with HCC-2998 colon. The growth in the test with KM12 colon was 69.4%.

In the case of `CNCCNc1nc2ccccc2c2c(=O)c3cc(OC)ccc3sc12`, the growth is 76.1% in the test on BT-549 breast; -86.1% (active) with MDA-MB-435 melanoma; -78.3% (active) in the test on SW-620 colon; -56.9% (active) with MCF7 breast; -82.3% (active) in the test on HCT-116 colon; -75.7% (active) with KM12 colon.

`C1=CC2(C=C1)OC21CCC2(C=CC3(C2)OC3C2CCCCC2)CC1` (configuration not stated): the growth in the test on BT-549 breast is 107%; in the test on MDA-MB-435 melanoma it was 97.4%; in the test with SW-620 colon it was 109%; in the test with MCF7 breast, 106%; in the test with HCT-116 colon, 101%; in the test on HCC-2998 colon it was 105%. In the test on KM12 colon, the growth was 105%.

With `O=C(/C=C/c1ccccn1)c1ccc(OCc2nnc(-c3ccc(Cl)cc3)o2)cc1`, the growth with BT-549 breast is 16.5%; in the test with MDA-MB-435 melanoma, -66.2% (active); with SW-620 colon it was -43.6% (active); in the test with MCF7 breast it was -28.3% (active); with HCT-116 colon it was -71.6% (active); with KM12 colon, -69.9% (active).

As to `C[n+]1c2ccccc2nc2ccc(NCCO)cc21`, the growth in the test with BT-549 breast is 105%; in the test with MDA-MB-435 melanoma it was 98.4%; in the test on SW-620 colon, 96.6%; with MCF7 breast it was 84.8%; in the test with HCT-116 colon it was 94.2%; in the test with HCC-2998 colon, 116%. In the test on KM12 colon, the growth is 92%.

With `COc1ccccc1N1C(=N)S/C(=C\c2ccc(OCc3ccccc3F)cc2)C1=O`, the growth was 97.4% in the test with BT-549 breast; 90.4% in the test on MDA-MB-435 melanoma; 88.1% in the test on SW-620 colon; 33% with MCF7 breast; 67.8% in the test with HCT-116 colon; 71.2% in the test on KM12 colon.
